Holding throughout (test): NCI-60 one-dose screen, 48 h (100 = growth as untreated, 0 = no growth, -100 = all killed)
What all share (conditions): 10 µM unless noted

In experiment [1] the test system is NCI-H23 lung.
Experiment [2] concerns NCI-H226 lung.
Experiment [3] relates to NCI-H322M lung.
Experiment [4] relates to HOP-62 NSCLC.
For experiment [5], the system named is NCI-H460 lung.
For experiment [6], the system named is HOP-92 NSCLC.
Experiment [7] concerns NCI-H522 lung.
Experiment [8] deals with A549/ATCC NSCLC.
For experiment [9], the system named is 786-0 renal.
For experiment [10], the system named is COLO 205 colon.

This is part of a sample that, as a whole, favours compounds with a hit. Of some 83,000 tested, about 20% had one in any assay.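 Negative percent growth values reflect cell death: -40 means 40% of the cells present at the start died, and -100 means all died.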 Values without a mark were called inactive. Calls of active or inactive are those of the source. The calls were made as follows: active = growth percent below 10; inactive = the rest.

With `Cc1ccc(-c2cnc3sc4ccc(Cl)cc4n23)cc1`, the growth in experiment [1] was 89.7%; in [2] it was 74.6%; in experiment [3], 93.4%; in experiment [4], 80.3%; in experiment [5], 104%; in [6] it was 85.6%. Further, the growth was 78.1% in experiment [7], 112% in experiment [8], 109% in experiment [9] and 96.8% in experiment [10].

On to `COc1ccc(NC(=O)/C=C/c2ccc(Cl)c(Cl)c2)cn1`, for which the growth was 84.7% in experiment [1]; 68.3% in experiment [2]; 91.6% in experiment [3]; 90.1% in [4]; 99% in [5]; 87.1% in [6]. The growth in experiment [7] was 79.9%; in [8] it was 79.1%; in [9], 85.6%; in experiment [10], 101%.

In the case of `COc1cccc(Cn2c(-c3nonc3NC(C)=O)nc3ccccc32)c1`, the growth in [1] is 39.8%; in [2], 60.9%; in experiment [3], 33.7%; in experiment [4], 38.9%; in experiment [5], 20.7%; in experiment [6] it was 29.6%. For the same compound, the growth in [7] is -20.6% (active); in experiment [8], 41.4%; in experiment [9] it was 45.8%; in experiment [10] it was 23.8%.

Turning to `O=[N+]([O-])c1ccccc1CN1CCCCC1`, the growth in experiment [1] is 92.8%; in experiment [2] it was 112%; in experiment [3], 106%; in experiment [4] it was 107%; in experiment [5], 116%; in [6], 89.7%. Further, the growth in [7] is 110%; in [8], 106%; in experiment [9], 111%; in [10], 111%.

Turning to `Nc1nc2c(c3ncccc13)C(c1ccccc1)Cc1ncccc1-2` (stereo not given), the growth is 83.3% in experiment [1]; 88.4% in experiment [2]; 102% in experiment [3]; 72.1% in experiment [4]; 92% in experiment [5]; 96.1% in [6]. For the same compound, the growth in experiment [7] was 42.9%; in experiment [8], 72.3%; in experiment [9], 104%; in experiment [10], 87.8%.

On to `COc1ccc(-c2nc3ccc(Cc4ccc5nc(-c6ccc(OC)cc6)[nH]c5c4)cc3[nH]2)cc1`, for which the growth is -17.9% (active) in [1]; 90.6% in [2]; 97.7% in [3]; 49.1% in [4]; 69.1% in experiment [5]; 77.9% in [6]. Moreover, the growth in [7] is -13.4% (active); in experiment [8], 48.5%; in experiment [9] it was 89.5%; in experiment [10], 5.61% (active).

Regarding `C=CCn1c(C)nc2cc(Nc3nc(N4CCOCC4)nc4nc[nH]c34)ccc21`, the growth was 106% in experiment [1]; 88.6% in experiment [2]; 88.3% in [3]; 67.8% in [4]; 94.1% in [5]; 4.17% (active) in [6]. Besides, the growth in [7] is 88.2%; in experiment [8], 95.1%; in experiment [9], 63.1%; in experiment [10], 97.9%.

Regarding `O=C1C=CC(=O)N1c1cccc(N2C(=O)C=CC2=O)c1`, the growth was 98.7% in experiment [1]; 111% in experiment [2]; 116% in experiment [3]; 114% in [4]; 119% in [5]; 94.9% in experiment [6]. In addition, the growth in [7] was -73.1% (active); in experiment [8] it was 101%; in [9] it was 108%; in experiment [10], -48.1% (active).

As to `CCOC(=O)c1ccc(N(CCC(=O)O)C(C)=O)cc1`, the growth in experiment [1] is 111%; in [2], 102%; in experiment [3], 92.1%; in [4] it was 108%; in [5], 111%; in [6], 96.2%. The growth in [7] is 95%; in experiment [8], 104%; in [9], 104%; in experiment [10] it was 119%.

Take `N[C@@H](CO)C(=O)O`: the growth in experiment [1] is 91%; in experiment [2], 97.7%; in experiment [3] it was 103%; in experiment [4], 105%; in [5], 107%; in experiment [6] it was 89.8%. The growth in [7] was 107%; in [8], 102%; in experiment [9], 95.1%; in [10], 106%.

With `COC(=O)c1cc(Cl)cc([N+](=O)[O-])c1O`, the growth in [1] was 111%; in experiment [2], 97.9%; in [3] it was 115%; in experiment [4] it was 104%; in [5] it was 116%; in [6] it was 83.8%. For the same compound, the growth in [7] is 99.5%; in experiment [8], 105%; in experiment [9], 108%; in [10], 115%.

As to `CCC(C)C1NC(=O)c2nc(oc2-c2ccccc2)-c2csc(n2)-c2csc(n2)-c2nc(oc2C)-c2coc(n2)CNC(=O)C(C(C)CC)NC1=O` (stereo not given), the growth in [1] is -68.2% (active); in [2] it was -55.8% (active); in [3] it was -98.9% (active); in experiment [4], -57% (active); in experiment [5] it was -81.4% (active); in experiment [6], -83.3% (active). In addition, the growth in experiment [7] was -74.7% (active); in experiment [8] it was -76.6% (active); in experiment [9], -73.1% (active); in [10] it was -77.3% (active).

Turning to `O=C(/C=C/c1cccc([N+](=O)[O-])c1)c1ccc(Nc2nc(N3CCCCC3)nc(N3CCCCC3)n2)cc1`, the growth is 98.7% in [1]; 74.2% in [2]; 103% in [3]; 105% in experiment [4]; 96% in experiment [5]; 102% in [6]. The growth is 87.2% in experiment [7], 85.7% in experiment [8], 93.9% in experiment [9] and 108% in experiment [10].

Regarding `C=CCn1c(C)nc2cc(Nc3nc(N4CCCC4)nc4nc[nH]c34)ccc21`, the growth in experiment [1] is 52.4%; in [2], 58.9%; in experiment [3] it was 50.9%; in experiment [4], 50.6%; in [5], 0.371% (active); in [6], -39.5% (active). Besides, the growth in experiment [7] was 56.3%; in experiment [8], 46.3%; in experiment [9] it was -76.1% (active); in [10], 73.4%.
